Assay results from the supplement of paper PMC9694430.

Experiments:
Test in all cases: thermal shift delta Tm vs DMSO control; higher = stronger stabilization (binding)
Conditions in all cases: 12.5 µM; protein concentration 2 µM
LOC_OS01G57100-cb003 = tested on: LOC_OS01G57100-cb003
How it was run: (§1)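 Rice kinase domain constructs were expressed in E. coli, purified, and tested by differential scanning fluorimetry with compound added in DMSO. Each well of a 96-well plate held 19.5 μl of 2 μM kinase in 100 mM potassium phosphate pH 7.5, 150 mM NaCl, 10% glycerol and 5 × SYPRO Orange, and fluorescence was read from 25°C to 95°C at 0.05°C/s. The melting temperature shift is the mean of triplicates, taken against protein with DMSO alone after Boltzmann fitting.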

LOC_OS01G60330-cb001 = tested on: LOC_OS01G60330-cb001
How it was run: as §1

LOC_OS01G60700-cb002 = tested on: LOC_OS01G60700-cb002
How it was run: as §1

LOC_OS01G63280-cb003 = tested on: LOC_OS01G63280-cb003
How it was run: as §1

LOC_OS01G67340-cb003 = tested on: LOC_OS01G67340-cb003
How it was run: as §1

LOC_OS01G70970-cb002 = tested on: LOC_OS01G70970-cb002
How it was run: as §1

LOC_OS02G07810-cb001 = tested on: LOC_OS02G07810-cb001
How it was run: as §1

LOC_OS02G08530-cb003 = tested on: LOC_OS02G08530-cb003
How it was run: as §1

LOC_OS02G14120-cb001 = tested on: LOC_OS02G14120-cb001
How it was run: as §1

LOC_OS02G17970-cb001 = tested on: LOC_OS02G17970-cb001
How it was run: as §1

Row | Structure (SMILES) | thermal shift delta Tm (LOC_OS01G57100-cb003) | thermal shift delta Tm (LOC_OS01G60330-cb001) | thermal shift delta Tm (LOC_OS01G60700-cb002) | thermal shift delta Tm (LOC_OS01G63280-cb003) | thermal shift delta Tm (LOC_OS01G67340-cb003) | thermal shift delta Tm (LOC_OS01G70970-cb002) | thermal shift delta Tm (LOC_OS02G07810-cb001) | thermal shift delta Tm (LOC_OS02G08530-cb003) | thermal shift delta Tm (LOC_OS02G14120-cb001) | thermal shift delta Tm (LOC_OS02G17970-cb001)
1 | CCN(CC)CCCC(C)Nc1ccnc2cc(Cl)ccc12 (stereo not given) [Chloroquine Phosphate] | 0.41 °C | 0.19 °C | 0.9 °C | -0.08 °C | 0.32 °C | -0.07 °C | 0.25 °C | 0.31 °C | 0.87 °C | -0.06 °C
2 | CCCCOc1c(C(=O)c2c(F)cc(C)cc2F)c[nH]c2nncc1-2 | 0.94 °C | 0.86 °C | -0.01 °C | 0.42 °C | 1.31 °C | 0.23 °C | 0.81 °C | 0.56 °C | 1.75 °C | 0.7 °C
3 | c1nc2c(NC3CCCCC3)nc(Nc3ccc(N4CCOCC4)cc3)nc2[nH]1 [Reversine] | 0.27 °C | 11.7 °C | 1.27 °C | 1.53 °C | 3.68 °C | 7.39 °C | -0.13 °C | 4.69 °C | 7.96 °C | 0.48 °C
4 | Nc1nc(N)c(N=O)c(OCC2CCCCC2)n1 | 1.14 °C | 2.6 °C | 1.46 °C | 0.91 °C | 0.46 °C | 1.27 °C | 0.51 °C | 0.99 °C | 2.99 °C | 0.61 °C
5 | Cn1cnc2c(F)c(Nc3ccc(Br)cc3F)c(C(=O)NOCCO)cc21 | 0.75 °C | 0.73 °C | 1.26 °C | 0.46 °C | 0.06 °C | 0.46 °C | 1.12 °C | 0.93 °C | -0.02 °C | 1.34 °C
6 | COc1nccc(-c2c(-c3ccc(F)cc3)ncn2C2CCC(O)CC2)n1 (stereo not given) | 1.45 °C | 1.05 °C | 0.84 °C | 0.44 °C | 0.6 °C | 0.09 °C | 0.67 °C | 0.39 °C | -0.37 °C | 0.65 °C
7 | COc1ccc([C@@H]2OC[C@H]3[C@@H]2CO[C@@H]3c2ccc(O[C@@H]3O[C@H](CO)[C@@H](O)[C@H](O)[C@H]3O)c(OC)c2)cc1OC [Forsythin] | 0.47 °C | -0.03 °C | -0.08 °C | -0.19 °C | 0.01 °C | 0.21 °C | -0.9 °C | 0.57 °C | 0.19 °C | -0.6 °C
8 | CC1=C(C(=O)Nc2ccc3[nH]ncc3c2)C(c2ccc(F)cc2)NC(=O)N1 (stereo not given) | 2.16 °C | 0.38 °C | 0.62 °C | 0.82 °C | 0.41 °C | 0.4 °C | -0.36 °C | 0.77 °C | 2.32 °C | 0.88 °C
9 | CCc1cccc(CC)c1NC(=O)N1Cc2[nH]nc(NC(=O)c3ccc(N4CCN(C)CC4)cc3)c2C1 | 0.59 °C | 0.73 °C | 0.44 °C | 0.43 °C | -0.29 °C | 0.21 °C | 0.66 °C | 0.96 °C | 4.48 °C | 0.32 °C
10 | Cc1ccc(NC(=O)c2cccc(N(C)C)c2)cc1NC(=O)c1ccc(O)cc1 | 2.98 °C | 1.17 °C | 1.43 °C | 0.32 °C | -0.19 °C | 0.28 °C | 1.54 °C | 1.03 °C | 0.45 °C | 0.95 °C
11 | Cc1ncc(CCCN(C)C)cc1Nc1ncc2c(n1)-c1ccc(C(F)(F)F)cc1NC(=S)C2 | 1.69 °C | 0.92 °C | 1.39 °C | 0.8 °C | 0.49 °C | 0.65 °C | 0.56 °C | 1.89 °C | 0.46 °C | 1.61 °C
12 | O=C(O)c1ccc2c(c1)nc(Nc1cccc(Cl)c1)c1ccncc12 [Silmitasertib (CX-4945)] | 2.46 °C | 4.93 °C | 1.42 °C | 1.39 °C | 0.58 °C | 0.36 °C | 0.97 °C | 1.24 °C | 2.72 °C | 1.95 °C
13 | Cc1[nH]c(/C=C2\C(=O)Nc3ccc(S(=O)(=O)N(C)c4cccc(Cl)c4)cc32)c(C)c1C(=O)N1CCN(C)CC1 | 1.03 °C | 5.91 °C | 0.86 °C | -0.04 °C | -0.53 °C | 0.47 °C | -0.12 °C | 3.7 °C | 8.19 °C | -0.27 °C
14 | N#CC1(c2ccc(NC(=O)c3cccnc3NCc3ccncc3)cc2)CCCC1 [Apatinib] | 1.62 °C | 0.33 °C | 0.74 °C | 5.6 °C | 0.6 °C | 0.01 °C | 1.02 °C | 0.96 °C | 0.6 °C | -0.16 °C
15 | C#Cc1cccc(Nc2ncnc3cc4c(cc23)OCCOCCOCCO4)c1 [Icotinib] | 2.43 °C | 0.51 °C | 1.16 °C | 0.89 °C | 0.11 °C | 0.61 °C | 0.45 °C | 1.31 °C | 2.16 °C | 1.61 °C
16 | Cc1cc(CN2CCN(c3c(Br)cnc4nc(-c5ccc(N6CCN(C)CC6)cc5)[nH]c34)CC2)no1 | 0.54 °C | 3.22 °C | 0.17 °C | 0.23 °C | 1.36 °C | 1.3 °C | 0.7 °C | 0.33 °C | 4.66 °C | 0.14 °C
17 | CN(C)CCCn1cc(C2=C(c3c[nH]c4ccccc34)C(=O)NC2=O)c2ccccc21 | 0.59 °C | 1.19 °C | 0.85 °C | 0.38 °C | 0.56 °C | 0.73 °C | 0.35 °C | 0.74 °C | 0.09 °C | 0.48 °C
18 | COc1ccc(-c2nc(N3CCOCC3)c3sc(CN(C)c4ncc(C(=O)NO)cn4)cc3n2)cn1 | 2.79 °C | 1.04 °C | 0.58 °C | 0.34 °C | 0.21 °C | 0.21 °C | 1.31 °C | 0.97 °C | 0.54 °C | 0.14 °C
19 | Cc1nc(Nc2n[nH]c3c2CN(C(=O)N[C@H](CN(C)C)c2ccccc2)C3(C)C)c2sccc2n1 | 0.61 °C | -0.15 °C | 1.34 °C | 0.55 °C | 0.06 °C | 0.38 °C | 0.99 °C | 2.37 °C | 0.4 °C | 0.96 °C
20 | O=S(=O)(NCCNC/C=C/c1ccc(Br)cc1)c1cccc2cnccc12 | 1.34 °C | 0.45 °C | 0.98 °C | 0.58 °C | -0.25 °C | 0.05 °C | 1.39 °C | 0.72 °C | 0.95 °C | 0.98 °C
